Only some compounds are listed: those with a hit (about 4.6% of all), similar ones and a draw of the others.
D1 PAM: Potentiators of Human D1 Dopamine Receptor: qHTS | 0.036% of 360,000 active | D(1A) dopamine receptor (Homo sapiens), P21728 | potentiation, % at 10 µM | HEK293 TREx D1 cells, calcium flux, dopamine EC20 potentiation; in the data active means potentiation above about 30%; further: 0% is about no effect
D1 antagonist: Antagonist of Human D 1 Dopamine Receptor: qHTS. HEK293 TREx D1 cells, calcium flux, dopamine EC80; stronger effect = lower value. activity change, negative = inhibition, % at 10 µM. 3.2% of 360,000 active. AID 504652, 2011; in the data active means activity change below about -30%; further: on the % scale 0 is the no-effect control and ±100 the full control effect
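Using tetracycline-induced force-coupled D1 Hek293 cells and a calcium dye, signals were followed for 180 s after compound, then for 180 s after EC80 dopamine, to detect inhibitors.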
D1 agonist: Allosteric Agonists of the Human D1 Dopamine Receptor: qHTS; HEK293 T-REx D1 cells, calcium flux, agonist mode; activation, % at 2 µM; 1% of 360,000 active; D(1A) dopamine receptor (Homo sapiens), P21728; in the data active means activation above about 30%; further: 0% is about no effect
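Tetracycline-induced HEK293 TREx D1 cells, force-coupled to calcium signalling, were dye-loaded with a no-wash calcium kit. Compound was pin-added after a 10 s baseline. Fluorescence was read kinetically at 1 cycle/s for 180 s, with calcium rises flagged as agonism.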
TRHR agonist-1: qHTS for Small Molecule Agonists and Allosteric Enhancers of Human TRH Receptor: Primary Screen for Agonists; TRHR cells, calcium flux fluo-8, FDSS agonist mode; activation, % at 2 µM; 0.18% of 360,000 active; in the data active means activation above about 30%; further: 0% is about no effect
Target sequence (P34981 whole entry, looked up): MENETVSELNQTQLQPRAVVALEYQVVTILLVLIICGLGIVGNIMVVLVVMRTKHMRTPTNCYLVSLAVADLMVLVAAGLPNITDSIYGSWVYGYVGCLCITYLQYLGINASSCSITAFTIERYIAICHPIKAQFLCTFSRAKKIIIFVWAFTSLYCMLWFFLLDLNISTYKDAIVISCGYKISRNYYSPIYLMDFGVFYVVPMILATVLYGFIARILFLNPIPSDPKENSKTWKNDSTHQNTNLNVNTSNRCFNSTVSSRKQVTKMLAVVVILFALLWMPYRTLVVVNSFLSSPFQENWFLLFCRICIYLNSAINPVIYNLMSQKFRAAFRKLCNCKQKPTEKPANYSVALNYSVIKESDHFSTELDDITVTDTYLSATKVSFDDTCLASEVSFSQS
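Fluo-8-loaded TRHR cells; 10 s baseline, compound added, kinetic Ca2+ fluorescence read 1/s, agonist mode.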
TRHR enhancer-1: qHTS for Small Molecule Agonists and Allosteric Enhancers of Human TRH Receptor: Primary Screen for Enhancers. TRHR cells, fluo-8 calcium fluorescence, EC20 TRH enhancement. enhancement, % at 2 µM. 0.66% of 360,000 active. AID 493056, 2011. Thyrotropin-releasing hormone receptor (Homo sapiens), P34981; in the data active means enhancement above about 30%; further: 0% is about no effect
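Enhancer read-out: after compound pinning and an initial kinetic agonist-mode read, an EC20 of TRH (10 nM final) was injected and fluo-8 calcium signal (Ex 480/Em 530) followed at 1 s/cycle for 100 cycles in TRHR-expressing cells.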
TRHR enhancer-2: qHTS for Small Molecule Agonists and Allosteric Enhancers of Human TRH Receptor: Confirmation Screen for Enhancers. shares compounds with TRHR enhancer-1. TRH receptor cell assay, enhancer confirmation qHTS. activity change, negative = inhibition, % at 46.1 µM. 970 tested, under 10 active. AID 493076, 2011;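 further: compound effect scored on response to added TRH at EC20 of 10 nM; 0% is about no effect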
TRHR agonist-2: qHTS for Small Molecule Agonists and Allosteric Enhancers of Human TRH Receptor: Confirmation Screen for Agonists | TRHR-expressing cells, agonist activation read-out | 8% of 970 active | Potency, µM (highest dose often 46.1 µM), without a hit: at the top dose activation, most hits filed as activators | shares compounds with TRHR enhancer-1; further: potency means the concentration at half of the fitted maximal effect; 0% is about no effect; nearly all actives have a fitted effect of over 75% in size
An asterisk follows results filed as active; ? = inconclusive; / = no result given; ! = a repeat was not active. Unless noted, the call rests on the fitted dose curve; in most records, active means well fitted curve in the direction sought with a large enough effect; inconclusive means small, poorly fitted or top-dose-only effect, or another doubt; inactive means no such curve, though single readings can be large; an effect the other way counts as inactive or inconclusive.

SMILES | D1 PAM | D1 antagonist | D1 agonist | TRHR agonist-1 | TRHR enhancer-1 | TRHR enhancer-2 | TRHR agonist-2
O=C(c1cccc(Cl)c1)n1nc(-c2ccco2)nc1NCc1cccs1 | 0.7 | -2.6 | -0.7 | -0.2 | 9.0 | / | /
CCCCN(CCCNc1ncnc2nc[nH]c12)c1ccccc1 | -6.0 | -13.6 | 8.4 | 0.2 | -3.8 | / | /
COc1cc(Cl)c(S(=O)(=O)N2CCN(c3c(C)cccc3C)CC2)cc1Cl | -5.8 | 4.7 | 1.4 | 1.4 | -3.8 | / | /
COc1cccc(-c2cc(C(=O)Nc3ccc(OC)c(OC)c3)no2)c1 | 4.2 | 7.9 | 3.3 | 27.4 | 1.8 | 0.6 | 1.8%
CC(NC(=O)c1cc(Br)cs1)C1CCCO1 (configuration not stated) | -0.5 | -11.7 | -3.0 | -0.2 | 52.2* | -4.1 | -0.9%
CCOc1cccc2sc(NC(=O)CS(=O)(=O)c3ccc(C)cc3)nc12 | 1.6 | / | 0.2 | 0.1 | 3.6 | / | /
Cc1cn2c(N)c(C=C3C=C(Cl)C(=O)C(Cl)=C3)c(=O)nc2s1 | 3.1 | 5.7 | 50.9* | 26.8 | -2.7 | 0.5 | 9.2µM*
Cc1cc(C=C2C(=O)c3ccccc3C2=O)c(C)n1-c1ccc(C(=O)O)cc1 | -2.2 | 9.0 | 2.2 | 5.1 | 48.6* | -9.5 | ?
COc1ccc(C)cc1NC(=O)NCCC1=CCCCC1 | 4.1 | 2.4 | 1.2 | -0.5 | 43.4* | -1.3 | 1.9%
COc1ccc(Cl)cc1C(=O)NCC(c1ccc(N(C)C)cc1)N1CCOCC1 (configuration not stated) | 1.3 | -9.6 | 0.2 | -0.3 | -0.6 | / | /
Cc1cccc(C(=O)N/N=C/c2cc(Br)c(Br)o2)c1 | -2.8 | -58.6* | 4.5 | -0.5 | 54.2* | -12.9 | -0.5%
CCCCN1CC(c2nc3ccccc3n2CCCCOc2ccc(C)c(C)c2)CC1=O (configuration not stated) | -1.9 | 0.3 | 1.6 | -0.1 | -2.7 | / | /
COc1ccc(CN2CCC(C(=O)Nc3ccc(Oc4ccccc4)nc3)CC2)cc1F | -8.7 | -24.5 | 30.8* | 2.1 | 72.0* | -2.0 | ?
CCCN(CCC)CCCNC(=O)C1CCC(CNS(=O)(=O)c2ccc(NC(C)=O)cc2)CC1 (configuration not stated) | -2.0 | 6.5 | -0.2 | 1.0 | -2.5 | / | /
O=S(=O)(NC1CCCCC1N1CCOCC1)c1ccc(Cl)cc1 (configuration not stated) | -4.3 | -12.5 | 0.1 | 14.9 | -2.4 | / | /
NC(=O)COC(=O)c1c2c(nc3ccccc13)CCCCC2 | -2.9 | -16.7 | 1.4 | -0.1 | 49.3* | -0.3 | 5.8%
CC(Sc1nccn1C)C(=O)Nc1ccccc1C#N (configuration not stated) | -0.7 | -9.9 | -0.7 | 0.6 | 0.5 | / | /
CCN1C(=O)/C(=C/c2cn(C)nc2C)SC1=S | -4.2 | -5.7 | -0.7 | -0.2 | -3.4 | / | /
CCc1ccccc1NC(=O)CCn1cccn1 | -0.9 | 16.8 | 2.2 | -0.6 | 6.1 | / | /
CCN1CCN(Cc2c(O)ccc3c2O/C(=C\c2ccc(C)cc2)C3=O)CC1 | -7.3 | -1.4 | 18.6 | 26.5 | -6.3 | 6.9 | ?
COc1ccc(Cc2nc3ccc(C(=O)N(C)CCn4ccnc4)cc3o2)cc1OC | -3.4 | 2.5 | 7.7 | -2.6 | 40.9* | -0.1 | -0.8%
O=C(N/N=C/c1ccc(N2CCOCC2)c([N+](=O)[O-])c1)c1ccc(F)cc1 | -0.6 | / | -1.0 | -0.5 | 99.8* | 6.5 | 1.6%
COc1ccc(-c2cc(C(=O)Nc3cc(C)nn3-c3ccccc3)no2)cc1OC | -2.4 | -2.4 | 0.5 | -0.1 | 56.6*! | -7.3 | 1.7%
CN1CCN(S(=O)(=O)c2cccc(C(=O)Oc3ccc(C(C)(C)C)cc3)c2)CC1 | -3.5 | -30.2* | 6.7 | 0.7 | 50.2* | 11.8 | 2.2%

Source: PubChem BioAssay (National Center for Advancing Translational Sciences (NCATS))
